High-throughput results: PubChem BioAssay, The Scripps Research Institute Molecular Screening Center
FBW7 act = FBW7 E3 ligase activators, primary screen, biochemical, AlphaScreen, human | F-box/WD repeat-containing protein 7 (Homo sapiens), Q969H0 | AID 1259310, 2017 | AlphaScreen FBW7–phospho-cyclin E peptide binding, activator screen | 650,000 compounds, 0.13% hits | normalized activity (activation), % at 26.1 µM; in the data active means normalized activity above about 1.9%;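 further: purified mutant Fbw7 with reduced substrate affinity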
GPR151 ag = activators of human GPR151, primary screen, cell-based, PathHunter beta-arrestin, luminescence; PathHunter beta-arrestin GPR151 cells; 650,000 compounds, 1% hits; activation, % at 11.2 µM; AID 1508602, 2020; G-protein coupled receptor 151 (Homo sapiens), Q8TDV0; in the data active means activation above about 4.9%;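 further: 0% = median of compound wells and 100% = cells with positive control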
Target sequence (Q8TDV0 whole entry, looked up): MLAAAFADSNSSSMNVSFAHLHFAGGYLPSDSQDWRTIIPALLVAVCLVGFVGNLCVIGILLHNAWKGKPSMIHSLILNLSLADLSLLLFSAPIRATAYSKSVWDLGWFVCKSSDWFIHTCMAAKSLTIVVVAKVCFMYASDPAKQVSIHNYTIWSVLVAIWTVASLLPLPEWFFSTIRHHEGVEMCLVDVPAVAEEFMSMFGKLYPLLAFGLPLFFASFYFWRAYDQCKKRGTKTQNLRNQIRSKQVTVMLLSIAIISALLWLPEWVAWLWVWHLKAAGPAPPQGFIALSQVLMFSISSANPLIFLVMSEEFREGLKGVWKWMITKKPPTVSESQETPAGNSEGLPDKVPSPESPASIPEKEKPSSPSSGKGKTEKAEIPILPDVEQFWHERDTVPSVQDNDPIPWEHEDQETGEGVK
TEAD-YAP block = TEAD-YAP interaction inhibition, primary screen, TEAD-YAP interaction inhibitor project, luminescence, HEK-TIYL cells; TEAD-Gal4/YAP UAS-luciferase luminescence; inhibition, % at 9.12 µM; 640,000 compounds, 1.4% hits; AID 1259422, 2018; in the data active means inhibition above about 32%;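 further: 0% = median of test compound wells and 100% = reference inhibitor wells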
MITF primary = MITF inhibitors, primary screen, biochemical, AlphaScreen, human. Microphthalmia-associated transcription factor (Homo sapiens), O75030. inhibition, % at 2.6 µM. AlphaScreen MITF homodimerization, bead proximity signal. 650,000 compounds, 0.91% hits. AID 1259374, 2018; in the data active means inhibition above about 50%;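 further: 0% = vehicle wells with protein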
GPR151 conf act = GPR151 activators, triplicate retest, confirmation, cell-based, PathHunter beta-arrestin, luminescence. shares compounds with GPR151 ag. GPR151 PathHunter beta-arrestin cells, 90 min; % of EA-reagent control over plate median. activation, % at 11.2 µM. 6,700 tested, under 10 active. AID 1508609, 2020;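 active means mean percent activation across replicates above the confirmation screen cutoff of 4.91%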
GPR119 counter = GPR119 activators in beta-arrestin cells, counter-screen for GPR151 activator project, cell-based, PathHunter beta-arrestin, luminescence, triplicate; shares compounds with GPR151 ag; 90 min; 0 = compound-well median, 100 = enzyme-acceptor control; activation, % at 11.2 µM; 6,700 compounds, 0.3% hits; AID 1508611, 2020;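 active means mean percent activation in the counterscreen above 29.09%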;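 further: counterscreen on off-target GPR119 to flag nonselective hits from the GPR151 activator screen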
* hit, by the source's call. Rows were chosen to be rich in hits. Some 3.5% of all compounds tested hit in one or more screens of this group.

COc1ccc(/C=C2\SC(=O)N(CC(=O)Nc3ccc(F)cc3)C2=O)cc1O was read as FBW7 act 0, GPR151 ag 6.2*, TEAD-YAP block 1, MITF primary -8, GPR151 conf act 1 and GPR119 counter 10.
For O=C(Cn1cccc1)NCc1ccc(F)cc1 the results were FBW7 act 0, GPR151 ag 0, TEAD-YAP block -13 and MITF primary 3.
Screening COc1ccc(C(=O)NC(c2ccc(C)cc2)c2cc(Cl)c3cccnc3c2O)cc1 (stereo not drawn) returned FBW7 act 0, GPR151 ag 1, TEAD-YAP block 10 and MITF primary 15.
Screening CCCSc1ncnc2c1c(-c1ccccc1)cn2-c1cccc(F)c1 returned FBW7 act 0, GPR151 ag 7.6*, TEAD-YAP block -4, MITF primary -7, GPR151 conf act 0 and GPR119 counter 13.
`CC(C)C1=CC(=Nc2ccc(S(N)(=O)=O)cc2)C=C(C(C)C)C1=O` gave FBW7 act 0, GPR151 ag 14*, TEAD-YAP block 8, MITF primary 4, GPR151 conf act 1 and GPR119 counter 9.
Cc1cc2c(cc1C)CN(c1ccc(/C=N/NC(N)=O)cc1)C2 was read as FBW7 act 0, GPR151 ag 0, TEAD-YAP block -17 and MITF primary 8.
Screening COc1cccc(-n2c(SCC(=O)N3CCc4ccccc43)nnc2-c2cccnc2)c1 returned FBW7 act 0, GPR151 ag 0, TEAD-YAP block 2 and MITF primary 0.
Screening CCNC(=S)Nc1ccc(Cl)c(S(=O)(=O)N2CCOCC2)c1 returned FBW7 act 0, GPR151 ag 6.6*, TEAD-YAP block -2, MITF primary 12, GPR151 conf act -1 and GPR119 counter -7.
Screening Cc1ccccc1CSc1nc(=O)n(CCCO)c2c1CCCC2 returned FBW7 act 0, GPR151 ag -1, TEAD-YAP block -1 and MITF primary -4.
Cc1ccc(S(=O)(=O)N(CC(O)Cn2nc(C)cc2C)c2cccc([N+](=O)[O-])c2)cc1 (stereo not drawn) was read as FBW7 act 0, GPR151 ag 5.8*, TEAD-YAP block 10, MITF primary 7, GPR151 conf act 3 and GPR119 counter 4.
Screening COc1cccc(CN(CCCN(C)C)C(=O)Nc2ccc(-c3cn[nH]c3)cc2OC)c1 returned FBW7 act 0, GPR151 ag 1, TEAD-YAP block -12 and MITF primary -10.
COc1ccc(-c2ccc(C)c(NC(=O)c3c(OC)cccc3OC)c2)nn1 was read as FBW7 act 0, GPR151 ag 1, TEAD-YAP block 4 and MITF primary 21.
CC(C)CCNC(=O)c1noc2c1COc1ccccc1-2 was read as FBW7 act 0, GPR151 ag 6.6*, TEAD-YAP block -72, MITF primary 3, GPR151 conf act -1 and GPR119 counter -18.
`O=C(NCCOc1ccc(CN2CCCCC2c2cccnc2)cc1)c1n[nH]c2c1CCC2` (stereo not drawn) gave FBW7 act 0, GPR151 ag 3, TEAD-YAP block -9 and MITF primary -3.
For NC(=O)c1ccccc1NC(=O)CSc1nc2ccccc2c(=O)[nH]1 the results were FBW7 act 0, GPR151 ag 5.3*, TEAD-YAP block 0, MITF primary -14, GPR151 conf act 0 and GPR119 counter 0.
`O=C(Nc1nnc(-c2cccc(Cl)c2)s1)C1CC1` gave FBW7 act 0, GPR151 ag 1, TEAD-YAP block -12 and MITF primary -12.
CN(CCc1ccccn1)c1nc2nonc2nc1NCc1ccccc1 was read as FBW7 act 0, GPR151 ag -1, TEAD-YAP block -1 and MITF primary 4.
Cc1ccc(-c2c(Nc3ccccc3F)c(=O)c2=O)cc1C was read as FBW7 act 0, GPR151 ag 5.8*, TEAD-YAP block 49*, MITF primary 3, GPR151 conf act 0 and GPR119 counter 4.
`CCC(Sc1c[nH]c2ccccc12)C(=O)O` (stereo not drawn) gave FBW7 act 0, GPR151 ag 5.5*, TEAD-YAP block -5, MITF primary -2, GPR151 conf act 0 and GPR119 counter 0.
Nn1c(SCC(=O)Nc2ccc(OCc3ccccc3)cc2)nnc1-c1ccco1 was read as FBW7 act 0, GPR151 ag 5.0*, TEAD-YAP block 0, MITF primary 6, GPR151 conf act -1 and GPR119 counter -2.
CCN(C(=S)NCCOC)c1cccc2ccccc12 was read as FBW7 act 1, GPR151 ag 14*, TEAD-YAP block -6, MITF primary 16, GPR151 conf act -2 and GPR119 counter -13.
Screening CCOc1ccc2cc(C#N)c(SCC(=O)NC(C)(C)C)nc2c1 returned FBW7 act 0, GPR151 ag 7.0*, TEAD-YAP block -2, MITF primary -1, GPR151 conf act 0 and GPR119 counter 6.
Screening COc1nc(Nc2ccc(NC(C)=O)cc2)nc(-c2ccc(N3CCOCC3)nc2)n1 returned FBW7 act 0, GPR151 ag -1, TEAD-YAP block -3 and MITF primary 8.
`CCOC(=O)C1CCN(C(=O)/C=C/c2ccc([N+](=O)[O-])cc2)CC1` gave FBW7 act 0, GPR151 ag 0, TEAD-YAP block -13 and MITF primary 14.
`Cc1csc(NC(=O)/C=C/c2cccc(Cl)c2)n1` gave FBW7 act 0, GPR151 ag 5.0*, TEAD-YAP block -35, MITF primary 4, GPR151 conf act 0 and GPR119 counter -12.
Screening CCOC(=O)n1nc(Cc2ccncc2)c2ccccc2c1=O returned FBW7 act 0, GPR151 ag 5.2*, TEAD-YAP block -1, MITF primary 12, GPR151 conf act 1 and GPR119 counter 7.
`CCOC(=O)C(C)Oc1ccc2c(=O)c(Oc3cccc(OC)c3)coc2c1` (stereo not drawn) gave FBW7 act 0, GPR151 ag 11*, TEAD-YAP block -3, MITF primary 4, GPR151 conf act 0 and GPR119 counter 0.
For Cc1c(C(=O)NCCc2cccs2)c(=O)oc2ccccc12 the results were FBW7 act 0, GPR151 ag 0, TEAD-YAP block -15 and MITF primary 10.
